Compounds without any hit were thinned out: in the full panel of roughly 83,000, 20% have a hit.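 Compound tested at a single concentration for 48 hours in 96-well plates; a percent growth value below 10 was scored as active.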 Unmarked numbers belong to inactive results. Activity calls are given as the source filed them.
Columns and labels:
Assay in all cases: NCI-60 one-dose screen, 48 h (100 = growth as untreated, 0 = no growth, -100 = all killed)
Details in all cases: 10 µM unless noted
SK-MEL-2 melanoma = test system: SK-MEL-2 melanoma
EKVX NSCLC = test system: EKVX NSCLC
SN12C renal = test system: SN12C renal
UO-31 renal = test system: UO-31 renal
TK-10 renal = test system: TK-10 renal
ACHN renal = test system: ACHN renal
CAKI-1 renal = test system: CAKI-1 renal
A498 renal = test system: A498 renal
CCRF-CEM leukemia = test system: CCRF-CEM leukemia
MOLT-4 leukemia = test system: MOLT-4 leukemia

SMILES | growth (SK-MEL-2 melanoma) | growth (EKVX NSCLC) | growth (SN12C renal) | growth (UO-31 renal) | growth (TK-10 renal) | growth (ACHN renal) | growth (CAKI-1 renal) | growth (A498 renal) | growth (CCRF-CEM leukemia) | growth (MOLT-4 leukemia)
CCCCCCCCCCCCCCCCOCCCOP(=O)(O)C1CCCN(O)C1=O (stereo not given) | 36% | 33.9% | 16.3% | 5.07% (active) | 33.1% | 10.5% | 16.6% | 1.39% (active) | 5.85% (active) | 7.18% (active)
COc1ccc(C(=O)c2cc3c(N)c(C(=O)Nc4ccc(C)cc4)sc3nc2C)cc1 | 56.1% | 40.8% | 37.2% | 41.2% | 61.3% | 46.8% | 28% | 14% | 15.7% | 20.5%
c1ccc(Cn2cc3c(c2)-c2oncc2CC3)cc1 | 53.9% | 41.4% | 47.8% | 41.6% | 77.1% | 56.7% | 47% | 44.6% | 6.94% (active) | 53.6%
CC(=O)/C(=C\c1c(-c2ccccc2)[nH]c2ccccc12)S(C)(=O)=O | 59.9% | 50.4% | 33.4% | 51% | 42.7% | 50.2% | 45.6% | 31.9% | 1.75% (active) | -13.5% (active)
COc1ccc(C2CC(c3ccc(Nc4nc(Nc5ccccc5)nc(Nc5ccccc5)n4)cc3)=NN2C(C)=O)cc1 (stereo not given) | 68.5% | 132% | 95.7% | 78.3% | 104% | 100% | 105% | 95.5% | 88.6% | 71.2%
COC(=O)c1nc(-c2ccc(C)cc2)oc1S(=O)(=O)c1cccc(OC)c1 | 95.9% | 100% | 85% | 90.3% | 64.8% | 42.8% | 69.5% | 102% | -9.09% (active) | -7.44% (active)
O=C(/C=C/c1cn(-c2ccccc2)nc1-c1ccc(Cl)cc1)c1ccc(F)cc1 | 88.6% | 116% | 78.1% | 63.3% | 107% | 77.7% | 76.5% | 96.5% | 40% | 36.1%
COc1ccc(Nc2ncc(Br)c(NCCCNC(=O)c3cccs3)n2)cc1 | 46.8% | 55.6% | 21.5% | -0.36% (active) | 24.3% | 21.3% | 16.2% | 51.7% | 16.3% | 19.5%
COc1ccc2c(c1)c(-c1nc(-c3c[nH]c4ccncc34)cs1)cn2C | -45.2% (active) | -53.3% (active) | -72% (active) | -88% (active) | 43.4% | -96.7% (active) | -86.3% (active) | 65.7% | -45.2% (active) | -42.8% (active)
Cc1ccc(C[P+](c2ccccc2)(c2ccccc2)c2ccccc2)cc1 | -4.59% (active) | 6.8% (active) | 4.76% (active) | 88.1% | 30.5% | 24.4% | 44.8% | 27.5% | 9.9% (active) | -31.4% (active)
O=C(C[C@]1(O)C(=O)Nc2ccccc21)c1cccc(C(F)(F)F)c1 | 91.2% | 99.5% | 80% | 58.1% | 138% | 88.2% | 81.7% | 99.8% | 97% | 96%
Fc1ccc(CNc2c3ccccc3nc3ccccc23)c(F)c1 | 99.7% | 45.5% | 37.2% | 30.3% | 61% | 23.4% | 35.3% | -4.38% (active) | 53.9% | 23.8%
C/C(=N\O)c1ccc(Cl)cc1 | 120% | 103% | 99% | 91.4% | 107% | 105% | 96.9% | 111% | 118% | 86.3%
COc1ccc(NC2=C(I)C(=O)c3ncccc3C2=O)cc1 | 29.1% | 64.8% | -96.4% (active) | -92.6% (active) | 51.1% | -12.7% (active) | 24.1% | 65.3% | 11% | -31.7% (active)
C1CCC([PH+](C2CCCCC2)C2CCCCC2[PH+](C2CCCCC2)C2CCCCC2)CC1.[Au].[CH-]1CCCCC1C1CCCC[N-]1 (stereo not given) | -56.6% (active) | -77.6% (active) | -47.3% (active) | -96.3% (active) | -58.7% (active) | -99.4% (active) | -88% (active) | -71.1% (active) | 2.23% (active) | -6.51% (active)
Cn1cc(-c2csc(-c3cn(C(=O)OC(C)(C)C)c4ccc(Br)cc34)n2)c2ccnc(Cl)c21 | 96.3% | 87.7% | 93.6% | 96% | 92.9% | 82.8% | 96.4% | 89.6% | 93.1% | 90.9%
